# In the library only some 6.7% were active in any assay of this set; here they are far more common.
# KB-V1 MDR tox: qHTS assay for MDR1-selective chemotherapeutics: Primary screen using the drug-selected MDR subline cells KB-V1; KB-V1 MDR cells viability, CellTiter-Glo, 72 h; Potency, µM (series often up to 46.1 µM), hits mostly cytotoxic; 400,000 compounds, 3.4% hits; AID 1347076, 2019; note: % is set by controls: 0 for no effect and ±100 for the full control effect; nearly all actives have a fitted effect of over 60% in size
#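 Luminescent ATP read-out (CellTiter-Glo, 10 min) measures survival of drug-selected KB-V1 MDR cells after 72 h, 37 degrees C compound exposure. Medium: phenol-red-free DMEM, 10% FBS. Values from fitted concentration-response curves.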
# MCF10A rereplic: A quantitative high throughput screen for small molecules that induce DNA re-replication in MCF 10a normal breast cells; Potency, µM (doses to about 46.1 µM), inactives show at the top dose activity, positive = re-replication, actives largely listed as activators; 350,000 compounds, 2.9% hits; MCF 10A DNA re-replication, Hoechst nuclear intensity, 48 h; AID 624296, 2012; note: % of control where 0% means no effect; nearly all actives have a fitted effect of over 50% in size
# PINK1 modulator: A Quantitative High throughput Screen to Identify Chemical Modulators of PINK1 Expression | PINK1 immunofluorescence, high-content cytometry, 24 h | 410,000 compounds, 0.2% hits | Potency, µM (top dose mostly 76.6 µM), inactives show at the top dose activation (PINK1 increase), most hits filed as activators | AID 624263, 2012; active = well fitted activation curve with a large enough effect; inconclusive = small, poorly fitted or top-dose-only effect; cell line not stated here; note: % of control where 0% means no effect; nearly all actives have a fitted effect of over 65% in size
#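 Compound titrations (5 concentrations, 24 h) on a stable cell line; DMSO and CCCP controls. Endpoint: fixed-cell PINK1 immunofluorescence with mitochondrial, cell and nuclear markers, scanned by microplate cytometer.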
# KB-3-1 cytotox: qHTS assay for MDR1-selective chemotherapeutics: Primary screen using the parental adenocarcinoma cell KB-3-1 | KB-3-1 viability, CellTiter-Glo ATP luminescence, 72 h | Potency, µM (highest dose often 46.1 µM), usual class: cytotoxic | 400,000 compounds, 1.4% hits | AID 1347075, 2019; note: % is set by controls: 0 for no effect and ±100 for the full control effect; nearly all actives have a fitted effect of over 60% in size
#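 Multi-concentration cytotoxicity screen in KB-3-1 cells grown in DMEM lacking phenol red with 10% FBS. After 72 h at 37 °C with compound, ATP-dependent luminescence was recorded.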
# SW480 rerep: A quantitative high throughput screen for small molecules that induce DNA re-replication in SW480 colon adenocarcinoma cells; SW480 DNA re-replication, Hoechst DNA content imaging, 48 h; Potency, µM (titrated, usually from 46.1 µM), without a hit: top-dose re-replication activation, hits mostly activators; 340,000 compounds, 1.8% hits; note: % of control where 0% means no effect; nearly all actives have a fitted effect of over 55% in size
#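 250 cells/well; 23 nL cpd via pin tool; 48 hr, 37 C, 5% CO2; Hoechst 40 min; imager read of total nuclear intensity, ex 405/em 500-530 nm.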
# * hit, by the source's call; i = inactive; u = inconclusive; x = not tested or not shown; [ ] = remark or other dose. Unless noted, calls come from the whole dose curve; as a rule, active = well fitted curve in the direction sought with a large enough effect; inconclusive = small, poorly fitted or top-dose-only effect, or another doubt; inactive = no such curve, though single readings can be large; an effect the other way counts as inactive or inconclusive. Potency is the fitted concentration of half-maximal effect.
SMILES,KB-V1 MDR tox,MCF10A rereplic,PINK1 modulator,KB-3-1 cytotox,SW480 rerep
Cc1sc2nc(-c3cccnc3)nc(Cl)c2c1-c1ccccc1,13µM*,20.6µM*,21.7%,i,0.5%
COc1ccc(Cl)cc1NC(=O)CN(C)CC(=O)Nc1ccc(Br)cc1,u,u,0.7%,i,3.2%
COc1cc(-c2noc(C)c2/C=C/c2ccc(C(=O)O)cc2)cc(OC)c1OC,i,u,4.9%,u,u
NC(=O)c1ccc(NC(=O)COC(=O)/C=C/c2cn(-c3ccccc3)nc2-c2cccnc2)cc1,i,-2.6%,u,i,5.17µM*
COc1ccc(/C=C/C(=O)NC(=S)NNC(=O)c2cccs2)cc1,u,10.3µM*,9.1%,u,23.1µM*
COc1cccc(CN2C(=O)NC(C)(C3CCN(Cc4ccc(C)o4)CC3)C2=O)c1OC (stereo not drawn),x,x,-0.3%,x,x
O=C(Cc1cccs1)N/N=C/C(Br)=C/c1ccccc1,i,18.4µM*,12.0%[38.3 µM],i,13.8%
O=C(Nc1cc(S(=O)(=O)N2CCOCC2)ccc1N1CCCC1)c1cc(F)c(F)cc1Cl,16.4µM*,-0.7%,u,i,-2.6%
Cc1cccn2c(=O)c3cc(C(=O)NCC4CCCO4)c(=N)n(C4CCCCC4)c3nc12 (stereo not drawn),i,18.4µM*,1.4%,i,18.4µM*
O=C(NCC(c1cccs1)S(=O)(=O)c1cccs1)c1cccc(F)c1 (stereo not drawn),i,x,0.4%,i,x
CN(C)c1ccc(/C=C2\N=C(c3ccc(Cl)c([N+](=O)[O-])c3)NC2=O)cc1,i,-2.6%,11.0%,u,7.4%
COc1cccc(Nc2nc3ccc(C(=O)c4ccccc4)cc3n3cnnc23)c1,i,9.2µM*,6.7%,i,18.4µM*
c1ccc(N2CCN(Cc3ccnc4ccccc34)CC2)cc1,i,4.8%,-2.2%[38.3 µM],16.4µM*,4.6%
O=C(NCc1ccccc1)c1noc2c1CCCCC2,20.6µM*,u,-1.6%[38.3 µM],i,u
Cc1cc(CNC(=O)c2cnn(-c3nccc(-c4ccc5c(c4)OCO5)n3)c2C2CC2)on1,x,x,0.5%,x,x
Cc1ccc(-c2nonc2NC(=O)c2ccc(F)cc2)cc1C,i,x,u,i,x
CCCc1cc(=O)n2[nH]cc(-c3ccc(Cl)cc3)c2n1,7.31µM*,u,u,16.4µM*,18.4µM*
CC(C)CCN(Cc1ccco1)C(=O)c1cc2c(s1)-c1ccccc1OC2,u,x,9.5%,i,x
Cc1cccc(CSCCNC(=S)Nc2ccccc2)c1,18.4µM*,17.0%,-1.0%,u,0.0%
CCOC(=O)c1sc(NC(=O)c2cc(-c3ccc(C)cc3)nc3ccccc23)c(C#N)c1C,3.26µM*,u,u,u,0.8%
O=S(c1cc(Cl)cc(Cl)c1O)c1cc(Cl)cc(Cl)c1O,u,13.3µM*,u,u,0.0%
Cc1ccc(OCCCN2C(=O)C(=O)c3cc(C)ccc32)cc1,i,20.6µM*,5.4%,u,23.1µM*
O=c1[nH]ncc(NCCc2ccccc2)c1Cl,8.2µM*,-3.5%,0.1%,u,-4.2%
COCCN(Cc1cc2cc(C)cc(C)c2nc1Cl)C(=O)Nc1ccccc1,5.8µM*,6.3%,5.6%[38.3 µM],u,u
COc1cccc(CN(C)C(=O)c2[nH]c(C)c(C(C)=O)c2C)c1OC,18.4µM*,7.4%,4.2%,7.31µM*,-1.3%
SMILES,KB-V1 MDR tox,MCF10A rereplic,PINK1 modulator,KB-3-1 cytotox,SW480 rerep
Clc1nc(NCCc2ccccc2)c2cn[nH]c2n1,1.16µM*,u,-1.2%,i,6.4%
Cc1cccc(-c2ccc3c(c2)C2CC3CCN2Cc2ccc3c(c2)OCO3)c1 (stereo not drawn),i,27.6%,19.1%,u,u
COc1ccccc1-c1cc(C(F)(F)F)nc(S(=O)(=O)CCCC(=O)O)n1,i,u,13.8%[38.3 µM],i,3.55µM*
CCOc1ccc2c(ccc(/C=C/c3cc(C)c4cccnc4c3O)[n+]2C)c1,u,5.9%,u,u,u
COc1ccc(N2C(=O)CC(Cc3ccccc3)C2=O)cc1 (stereo not drawn),u,580.0%[0.0737 µM],-0.1%,i,0.5%
COc1ccc(CNC(=O)c2cc3c(=O)n4cccc(C)c4nc3n(CC3CCCO3)c2=N)cc1 (stereo not drawn),i,8.2µM*,3.1%,i,4.11µM*
CC(C)COP(=O)(OCC(C)C)C(Nc1ccccc1)c1ccc2c(c1)OCO2 (stereo not drawn),6.51µM*,u,12.2%,u,u
O=C(Nc1ccc2nc(-c3cccs3)c(-c3cccs3)nc2c1)N1CCCC1,i,x,-0.1%,i,x
COc1cc2c(cc1NC(=S)Nc1cccc3ccccc13)oc1ccccc12,i,3.0%,0.1%,i,0.5%
CCCN(CC(=O)Nc1ccccc1C)C(=O)c1ccc2c(c1)S(=O)(=O)N=C1CCCCCN12,u,-4.8%,-0.2%,i,4.0%
N/C(=N/OC(=O)c1ccccc1Cl)c1ncc([N+](=O)[O-])s1,u,u,-1.1%,23.1µM*,u
Cc1ccc(C(=O)N2CCN3C(=O)c4ccccc4C23c2ccccc2)cc1 (stereo not drawn),i,-2.6%,0.0%,i,-1.3%
CCN(CC(=O)NCc1ccc(F)cc1)C(=O)/C=C/c1ccc(OC)c(S(=O)(=O)NC(C)C)c1,i,1.84µM*,10.1%,2.59µM*,8.2µM*
COc1cc(-c2c(C#N)c(N)nc3c2CCCC3)ccc1O,i,2.7%,4.9%,i,4.1%
COc1cc(/C=C/c2cccc[n+]2C)ccc1OCC(=O)Nc1ccccc1C,u,-3.4%,-2.4%,i,-5.9%
Cc1c(C(=O)NCc2cccc(C(F)(F)F)c2)sc(=O)n1Cc1ccc(F)cc1,u,x,0.4%,i,x
COC(=O)c1ccc2nc(-c3cccc(Br)c3)c(Cc3ccccc3)n2c1,u,x,0.9%,i,x
COc1ccccc1C(=O)OCc1cc(=O)n2nc(C(C)C)sc2n1,i,x,-0.9%,i,x
Cc1[nH]n(C)c(=O)c1C(=O)c1c(-c2ccccc2Cl)noc1C,i,25.9µM*,10.6%,i,u
CCCN(Cc1cc2ccccc2[nH]c1=O)C(=O)c1cccc([N+](=O)[O-])c1,u,7.7%,3.4%,i,-4.2%
CCc1ccc(NC(=O)c2c(C(=O)Nc3ccccc3)sc3nc(C)cc(=O)n23)cc1,i,18.4µM*,-0.3%,i,-37.2%

# Compound activity: PubChem BioAssay, National Center for Advancing Translational Sciences (NCATS)
